# PubChem BioAssay
# Values joined by “and” are separate entries in the source; they are usually repeats but may differ in a detail not shown here. Identical values can stand only once. Active and inactive are the calls of the source. Rule as the data show it, unless noted: active = inhibition above about 80%; inactive = the rest.
# Legend:
# [1] = compounds altering viability of human ES cells (AID 493140; call rule not given here;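 also: cells exposed to compounds for four days before counting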); settings: human embryonic stem cell survival screen; stronger effect = higher value
# [2] = viability loss with induced miR-34 in A549 – imaging, A549 dox-inducible miR-34, nuclei and caspase counts, primary screen (AID 1347080;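 active = compounds whose cell count with miR-34 switched on is under 0.7 times the count with it off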); settings: A549 miR-34 inducible, Hoechst nuclei count, 48 h
# [3] = MELAS cybrid and Rieske KO viability enhancers – cell-based, MELAS cybrids, Rieske KO mouse fibroblasts, CellTiter-Glo, primary screen (AID 1508586;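 active = mean z-score across replicates of 1.96 or higher in either the MELAS or the Rieske mutant cell line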;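 also: z relative to plate mean and SD of compound and empty wells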); settings: low glucose
# [4] = growth inhibition, single agent or in combination, cell-based, chromothripsis tumors, cisplatin or BGB combos (AID 1671449); settings: LFS_MB_P medulloblastoma cells;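 also: cells exposed for 96 hours; 0% = vehicle DMSO and 100% = killing by high DMSO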
# [5] = growth inhibition, single agent and combos, cell-based, chromothripsis tumors, cisplatin or BGB combos (AID 1671450); settings: HDN33 neuroblastoma cells, stronger effect = higher value;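 also: cells exposed to compound for four days; 0% = vehicle DMSO and 100% = cell killing by high DMSO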
# [6] = growth inhibition, single agents and combos, ICB984, cell-based, cisplatin or BGB combos, synergistic combos for chromothripsis tumors (AID 1671451; call rule not given here;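 also: cells exposed for 96 hours before readout; 0% = vehicle DMSO and 100% = killing by high DMSO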); settings: ICB984 medulloblastoma cells, drug combinations, stronger effect = higher value
# [7] = growth inhibition, single agents and combos, LFS_MB_1R, cell-based, cisplatin or BGB combos, synergistic combos for chromothripsis tumors (AID 1671452); settings: LFS_MB_1R medulloblastoma cells, stronger effect = higher value;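 also: cells exposed for 96 hours before readout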
# [8] = growth inhibition, single agents and combos, HTB85, cell-based, BGB or cisplatin IC20 combos, synergistic combos for chromothripsis tumors (AID 1671453); settings: HTB85 osteosarcoma cells, drug combinations, stronger effect = higher value;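 also: cells exposed for 96 hours before readout; 0% = vehicle DMSO and 100% = high DMSO killing control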
# [9] = growth inhibition, single agents and combos, CRL2098, cell-based, BGB or cisplatin IC20 combos, synergistic combos for chromothripsis tumors (AID 1671454); settings: CRL2098 osteosarcoma cells, drug combinations, stronger effect = higher value;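 also: cells exposed for 96 h before readout; 0% = vehicle DMSO and 100% = killing by high DMSO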
# [10] = growth inhibition, single agents and combos, HD-MB03, cell-based, BGB or cisplatin IC20 combos, synergistic combos for chromothripsis tumors (AID 1671455; in the data active = inhibition above about 83%;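 also: 0% = vehicle DMSO and 100% = high DMSO as cytotoxic control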); settings: HD-MB03 medulloblastoma cells, stronger effect = higher value
# [11] = growth inhibition, single agents and combos, UWB1.289, cell-based, BGB or cisplatin combos, synergistic combos for chromothripsis tumors (AID 1671456); settings: UWB1.289 ovarian carcinoma cells, stronger effect = higher value;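 also: cells exposed to compound for four days; 0% = vehicle DMSO and 100% = killing by high DMSO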
# [12] = growth inhibition, single agents and combos, LFS_MB_2R, cell-based, cisplatin combos, synergistic combos for chromothripsis tumors (AID 1671457); settings: LFS_MB_2R medulloblastoma cells, stronger effect = higher value;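 also: cells exposed to compound for four days before readout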
# [13] = growth inhibition, MDA-MB-436, cell-based, BGB or cisplatin combos, synergistic combos for chromothripsis tumors (AID 1671458; call rule not given here;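 also: cells exposed for 96 hours; 0% = vehicle DMSO and 100% = killing by high DMSO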); settings: MDA-MB-436 breast carcinoma growth inhibition, drug combinations, stronger effect = higher value
# [14] = UWB1.289_BRCA1 ovarian cancer growth, cell-based, BGB or cisplatin combinations (AID 1671459); settings: UWB1.289 BRCA1 ovarian carcinoma, drug combinations, stronger effect = higher value
# [15] = drug combination toxicity in non-malignant astrocytes – cell-based, BGB or cisplatin IC20 combos, cytotoxicity control for chromothriptic childhood tumor combination screen (AID 1671460); settings: Human astrocytes, viability inhibition, drug combinations, at 0.5 µM, stronger effect = higher value;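 also: cells exposed to compounds for 96 hours before viability readout; 0% = vehicle and 100% = killing control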
# [16] = BT084 cell growth, single and combined drugs, ICGC_MB145, cisplatin and BGB IC40 combos (AID 1671461); settings: BT084 medulloblastoma cells, drug combinations, stronger effect = higher value;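 also: cells exposed to drugs for 96 hours; 0% = vehicle DMSO and 100% = high DMSO full killing control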
# [17] = RCMB18 cell growth, single agent and combined, cisplatin and BGB IC40 combos (AID 1671462); settings: RCMB18 medulloblastoma cells, stronger effect = higher value;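 also: cells exposed to compound for four days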
# [18] = CRL1545 cell growth, single agent and combined, cisplatin and BGB IC20 combos (AID 1671464); settings: CRL1545 osteosarcoma cells, stronger effect = higher value;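 also: cells exposed to compound for 96 hours before readout; 0% = vehicle DMSO and 100% = high DMSO killing control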
# [19] = measured here: combination with BGB IC40, at 0.05 µM
# [20] = measured here: with BGB IC20 combination, at 0.5 µM
# [21] = measured here: with cisplatin IC20 combination, at 0.5 µM
# [22] = measured here: combination with cisplatin, at 0.5 µM
# [23] = measured here: combination with cisplatin, at 5 µM
smiles,measurement,setting,value
Cc1cn(C2CC(N=[N+]=[N-])C(CO)O2)c(=O)[nH]c1=O (stereo not given),survival,[1],10.2 (inactive)
same,fold change,"[2]; stronger effect = lower value, cell number ratio, induced over uninduced",0.983 (inactive)
same,fold change,[2]; measured here: relative caspase fold change +Dox/-Dox,1.14
same,cell count,"[2]; measured here: total cells with miR-34 induction, stronger effect = lower value",8190
same,cell count,[2]; measured here: total cells without miR-34 induction,8330
same,z-score,"[3]; MELAS cybrid survival, CellTiter-Glo 48 h, stronger effect = higher value",-0.326 (inactive)
same,z-score,"[3]; Rieske KO mouse fibroblast survival, CellTiter-Glo 72 h",-0.454
same,inhibition,"[4]; at 0.5 µM, stronger effect = higher value",-14.1% (inactive) and -29.8% (inactive)
same,inhibition,"[4]; measured here: combination with BGB IC20, at 0.005 µM",-13.1% and -7.61%
same,inhibition,"[4]; measured here: combination with BGB IC40, at 0.005 µM",-10.5% and -37.1%
same,inhibition,[4]; [19],-24.2% and -22.6%
same,inhibition,"[4]; measured here: combination with cisplatin, at 0.5 µM, stronger effect = higher value",-21.8% and -53%
same,inhibition,"[4]; measured here: combination with cisplatin, at 5 µM, stronger effect = higher value",-32.8% and -21.5%
same,inhibition,"[5]; BGB combo, at 5 µM",-43.8% and -18.1%
same,inhibition,[5]; at 0.5 µM,-49.6% (inactive) and 10.8% (inactive)
same,inhibition,"[5]; cisplatin combo, at 5 µM",-26% and 16.6%
same,inhibition,[5]; [20],-50.2% and 15%
same,inhibition,[5]; [21],-46.8% and 4.29%
same,inhibition,"[5]; single agent, at 5 µM",-44.8% and -1.12%
same,inhibition,"[6]; BGB IC20 combo, at 0.005 µM",-34.8% and -14.5%
same,inhibition,"[6]; BGB IC40 combo, at 0.005 µM",-37.8% and -34.3%
same,inhibition,"[6]; BGB IC40 combo, at 0.05 µM",-19.4% and -8.93%
same,inhibition,[6]; at 0.5 µM,-42.3% (inactive) and -13.3% (inactive)
same,inhibition,"[6]; cisplatin combo, at 0.05 µM",-22.8% and -13.2%
same,inhibition,"[6]; cisplatin combo, at 0.5 µM",-48.8% and -6.3%
same,inhibition,"[6]; cisplatin combo, at 5 µM",-19.3% and -19.8%
same,inhibition,"[6]; measured here: 5 uM single agent, at 5 µM",-29% and -10.5%
same,inhibition,[7]; at 0.5 µM,-35.4% (inactive) and -15.1% (inactive)
same,inhibition,[7]; [19],-33.7% and -15%
same,inhibition,[7]; [22],-50% and -12.6%
same,inhibition,[7]; [23],-73.7% and 10.3%
same,inhibition,[8]; at 0.5 µM,-30.9% (inactive) and 5.14% (inactive)
same,inhibition,"[8]; measured here: with BGB IC20, at 0.5 µM",-44.2% and -2.77%
same,inhibition,"[8]; measured here: with BGB IC20, at 5 µM",-49% and -21.3%
same,inhibition,"[8]; measured here: with cisplatin IC20, at 0.5 µM",-19.6% and 10.7%
same,inhibition,"[8]; measured here: with cisplatin IC20, at 5 µM",-35.3% and 18.4%
same,inhibition,"[8]; single agent, at 5 µM",-30.3% and -3.23%
same,inhibition,[9]; at 0.5 µM,-75.6% (inactive) and -23.9% (inactive)
same,inhibition,"[9]; measured here: combination with BGB at IC20, at 0.5 µM",-42.6% and -11.7%
same,inhibition,"[9]; measured here: combination with cisplatin at IC20, at 0.5 µM",-96.9% and -12%
same,inhibition,[10]; at 0.5 µM,-21.5% (inactive) and -4.43% (inactive)
same,inhibition,"[10]; measured here: combo with BGB at IC20, at 0.5 µM",-16.2% and -1.6%
same,inhibition,"[10]; measured here: combo with cisplatin at IC20, at 0.5 µM",-27.8% and -2.64%
same,inhibition,[11]; at 0.5 µM,-6.97% (inactive) and -2.38% (inactive)
same,inhibition,"[11]; measured here: inhibition with BGB combination, at 0.05 µM",-33.2% and -11.1%
same,inhibition,"[11]; measured here: inhibition with cisplatin combination, at 0.05 µM",-13% and -8.1%
same,inhibition,[12]; at 0.5 µM,3.25% (inactive) and -11.1% (inactive)
same,inhibition,[12]; [22],-9.8% and -20.4%
same,inhibition,[12]; [23],-113% and -20.1%
same,inhibition,[13]; at 0.5 µM,-19.9% (inactive) and -9.1% (inactive)
same,inhibition,"[13]; measured here: BGB combination, at 0.5 µM",-17.7% and -10.4%
same,inhibition,"[13]; measured here: BGB combination, at 5 µM",-13.1% and -23.1%
same,inhibition,"[13]; measured here: cisplatin combination, at 0.5 µM",-42.5% and -8.26%
same,inhibition,"[13]; measured here: cisplatin combination, at 5 µM",-32% and 1.63%
same,inhibition,"[14]; BGB combination, concentration series, at 5 µM",-27.1% and 1.57%
same,inhibition,[14]; at 0.5 µM,-15.8% (inactive) and 1.59% (inactive)
same,inhibition,"[14]; cisplatin combination, concentration series, at 5 µM",-5.2% and 7.24%
same,inhibition,[15],1.65% (inactive) and 1.35% (inactive)
same,inhibition,[15]; measured here: combo with BGB IC20,10% and -0.346%
same,inhibition,[15]; measured here: combo with cisplatin IC20,-32% and 7.19%
same,inhibition,[16]; at 0.5 µM,-31.2% (inactive) and -18.3% (inactive)
same,inhibition,"[16]; cisplatin combination, at 0.5 µM",-20.4% and -7.03%
same,inhibition,"[16]; cisplatin combination, at 5 µM",-13.7% and 8.51%
same,inhibition,"[16]; measured here: BGB IC40 combination 0.05 uM, at 0.05 µM",-13.5% and -22.4%
same,inhibition,"[16]; single agent, at 5 µM",-33.2% and -6.84%
same,inhibition,[17]; at 0.5 µM,-27.2% (inactive) and -6.41% (inactive)
same,inhibition,"[17]; cisplatin combo, at 5 µM",-15.6% and -7.21%
same,inhibition,"[17]; measured here: BGB IC40 combination, at 0.05 µM",-27% and -25%
same,inhibition,[17]; [22],-39.9% and -10.1%
same,inhibition,"[17]; single agent, at 5 µM",-41.5% and -29.4%
same,inhibition,[18]; at 0.5 µM,-61.3% (inactive) and 13.1% (inactive)
same,inhibition,[18]; [20],-40.5% and 10%
same,inhibition,[18]; [21],-75.6% and 14.6%
same,inhibition,"[18]; single agent, at 0.05 µM",-59.4% and 9.83%
same,inhibition,"[18]; single agent, at 5 µM",-40.3% and 11.6%
